The results in this text go back to PubChem BioAssay (EPA / NIEHS).

Activity calls are given as the source filed them. Rule for the calls: active = hit-call score of the fitted dose curve at least 0.9, where 1 is the maximum; inactive = score below 0.9.

Read-out in experiment [1]: Transforming growth factor beta 1 (TGFb1), TGFB1 (gene 7040)
The experiment in a line: BSK_KF3CT_TGFb1: BioMAP Diversity Plus: KF3CT Assay for Transforming growth factor beta 1 (TGFb1) Biomarker Activity (AID 2283072). Particulars: primary human keratinocytes with fibroblasts; actives raise or lower the signal. The gist of the method: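 Human keratinocyte plus foreskin fibroblast primary co-culture, dosed with chemical for 24 h. TGF-b1 quantified by ELISA. Activity fitted bidirectionally against DMSO negative control as baseline.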

Read-out in experiment [2]: C-C motif chemokine 2 (Homo sapiens) (UniProt P13500)
The experiment in a line: BSK_KF3CT_MCP1: BioMAP Diversity Plus: KF3CT Assay for Monocyte Chemoattractant Protein 1 (MCP1/CCL2) Biomarker Activity (AID 2283073). The conditions noted are these: primary human keratinocytes with fibroblasts; actives raise or lower the signal. The gist of the method:
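Biomarker MCP-1 is measured by ELISA in primary human keratinocytes co-cultured with foreskin fibroblasts, 24 h after chemical treatment; DMSO serves as the negative control and activity baseline.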

Read-out in experiment [3]: Matrix Metallopeptidase 9 (MMP9), MMP9 (gene 4318)
The experiment in a line: BSK_KF3CT_MMP9: BioMAP Diversity Plus: KF3CT Assay for Matrix Metallopeptidase 9 (MMP9) Biomarker Activity (AID 2283074).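 For AC50: MMP9 protein level quantified by ELISA in the co-culture.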 The conditions noted are these: primary human keratinocytes with fibroblasts; actives raise or lower the signal. An outline of the steps:
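Human keratinocyte and foreskin fibroblast co-culture exposed to chemicals for 24 h; MMP9 biomarker measured by ELISA, bidirectional fitting relative to DMSO; cytotoxicity tracked by SRB total protein staining in parallel cultures.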

Read-out in experiment [4]: urokinase plasminogen activator (uPA), PLAU (gene 5328)
The experiment in a line: BSK_KF3CT_uPA: BioMAP Diversity Plus: KF3CT Assay for urokinase plasminogen activator (uPA) Biomarker Activity (AID 2283075). Particulars: primary human keratinocytes with fibroblasts; actives raise or lower the signal. The gist of the method: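 Primary human keratinocyte/foreskin fibroblast co-culture exposed to chemical; uPA measured by ELISA at 24 h. Bidirectional fit versus DMSO, with parallel SRB total-protein staining for cytotoxicity.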

Read-out in experiment [5]: CD40, CD40 (gene 958)
Description: BSK_LPS_CD40: BioMAP Diversity Plus: LPS Assay for CD40 Biomarker Activity (AID 2283076). Particulars: primary human HUVEC with PBMC; actives raise or lower the signal. An outline of the steps:
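Using a multiplexed primary human co-culture (umbilical vein endothelium plus PBMC), CD40 was read by ELISA 24 h after dosing, with cytotoxicity tracked by sulforhodamine B staining of parallel cultures and activity fitted bidirectionally versus DMSO.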

Read-out in experiment [6]: E-selectin (Homo sapiens) (UniProt P16581)
Description: BSK_LPS_Eselectin: BioMAP Diversity Plus: LPS Assay for Eselectin Biomarker Activity (AID 2283077). The conditions noted are these: primary human HUVEC with PBMC; actives raise or lower the signal. An outline of the steps: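 Dose chemical onto LPS-driven HUVEC/PBMC co-culture; after 24 h, run ELISA for E-selectin; fit up- and down-going responses relative to DMSO control.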

Read-out in experiment [7]: Interleukin-8 (IL8), CXCL8 (gene 3576)
Description: BSK_LPS_IL8: BioMAP Diversity Plus: LPS Assay for Interleukin-8 (IL8) Biomarker Activity (AID 2283078). Particulars: primary human HUVEC with PBMC; actives raise or lower the signal. An outline of the steps: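 In this LPS system, chemical-treated human umbilical vein endothelium/PBMC co-cultures were harvested at 24 h for IL-8 ELISA.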

Experiment [8] is described as follows: BSK_LPS_SRB: Viability Assessment in the BioMAP Diversity Plus: LPS Assay (AID 2283079).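 Note: total protein by sulforhodamine B absorbance as a cytotoxicity measure; measured one day after compound addition; fitted in both directions against DMSO so loss or gain of signal counts.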 Particulars: primary human HUVEC with PBMC. An outline of the steps:
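Cytotoxicity endpoint in human endothelial–PBMC co-culture: 24 h exposure, then SRB (0.1%) staining, 560 nm read.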

Read-out in experiment [9]: Interleukin-1 alpha (IL1a), IL1A (gene 3552)
Description: BSK_LPS_IL1a: BioMAP Diversity Plus: LPS Assay for Interleukin-1 alpha (IL1a) Biomarker Activity (AID 2283080). Particulars: primary human HUVEC with PBMC; actives raise or lower the signal. The gist of the method: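 Primary human HUVEC and PBMC co-culture stimulated with LPS is dosed and harvested at 24 h. Both increases and decreases in ELISA-measured IL-1a are scored relative to DMSO.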

Read-out in experiment [10]: Monocyte Chemoattractant Protein-1 (MCP1), CCL2 (gene 6347)
Description: BSK_LPS_MCP1: BioMAP Diversity Plus: LPS Assay for Monocyte Chemoattractant Protein-1 (MCP1) Biomarker Activity (AID 2283081). Particulars: primary human HUVEC with PBMC; actives raise or lower the signal. An outline of the steps: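 Values derive from bidirectional fitting against DMSO of ELISA-measured MCP-1 in a human primary endothelial and mononuclear cell co-culture, 24 h after chemical addition under LPS activation.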

Experiment [11] can be described thus: BSK_LPS_PGE2: BioMAP Diversity Plus: LPS Assay for Prostaglandin E2 (PGE2) Biomarker Activity (AID 2283082). The conditions noted are these: primary human HUVEC with PBMC; actives raise or lower the signal. An outline of the steps: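 HUVEC plus PBMC co-culture stimulated with LPS; secreted PGE2 quantified by ELISA 24 h after chemical dosing. Activity fitted bidirectionally against DMSO as negative control and baseline; parallel SRB total-protein staining served as cytotoxicity check.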

Read-out in experiment [12]: Macrophage colony-stimulating factor (MCSF), CSF1 (gene 1435)
The experiment in a line: BSK_LPS_MCSF: BioMAP Diversity Plus: LPS Assay for Macrophage colony-stimulating factor (MCSF) Biomarker Activity (AID 2283083). Particulars: primary human HUVEC with PBMC; actives raise or lower the signal. The gist of the method: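 Bidirectional fit versus DMSO of ELISA-measured M-CSF in co-cultured human umbilical vein endothelial cells and PBMC, sampled 24 h after dosing.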

Read-out in experiment [13]: Tissue Factor, F3 (gene 2152)
Description: BSK_LPS_TissueFactor: BioMAP Diversity Plus: LPS Assay for Tissue Factor Biomarker Activity (AID 2283084). Particulars: primary human HUVEC with PBMC; actives raise or lower the signal. The gist of the method: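 Read-out: CD142 ELISA, 24 h. System: LPS-driven human endothelial/PBMC co-culture. Analysis: up- or down-signal fitted against DMSO.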

Read-out in experiment [14]: Tumor necrosis factor (Homo sapiens) (UniProt P01375)
Description: BSK_LPS_TNFa: BioMAP Diversity Plus: LPS Assay for Tumour Necrosis Factor alpha (TNFa) Biomarker Activity (AID 2283085). The conditions noted are these: primary human HUVEC with PBMC; actives raise or lower the signal. The gist of the method: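 Human umbilical vein endothelial cells co-cultured with PBMC were exposed to test chemical and TNFa measured by ELISA 24 h after dosing. Bidirectional curve fitting was done relative to DMSO as negative control and baseline.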

Read-out in experiment [15]: Vascular cell adhesion molecule 1 (VCAM1), VCAM1 (gene 7412)
The experiment in a line: BSK_LPS_VCAM1: BioMAP Diversity Plus: LPS Assay for Vascular cell adhesion molecule 1 (VCAM1) Biomarker Activity (AID 2283086). The conditions noted are these: primary human HUVEC with PBMC; actives raise or lower the signal. The gist of the method: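 Human umbilical vein endothelial cells co-cultured with peripheral blood mononuclear cells under LPS stimulation were exposed to test chemical for 24 h. VCAM-1 levels were then measured by ELISA, with bidirectional curve fitting relative to DMSO as negative control and baseline.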

Read-out in experiment [16]: CD38, CD38 (gene 952)
The experiment in a line: BSK_SAg_CD38: BioMAP Diversity Plus: SAg Assay for CD38 Biomarker Activity (AID 2283087). Particulars: primary human HUVEC with PBMC; actives raise or lower the signal. The gist of the method:
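Fluorescence ELISA of cell-surface CD38 served as the read-out, with either increase or decrease fitted against DMSO controls. Cells were a human umbilical vein endothelium plus PBMC co-culture under SEB/TSST-1 stimulation, measured 24 h after dosing.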

Read-out in experiment [17]: CD40, CD40 (gene 958)
The experiment in a line: BSK_SAg_CD40: BioMAP Diversity Plus: SAg Assay for CD40 Biomarker Activity (AID 2283088). Particulars: primary human HUVEC with PBMC; actives raise or lower the signal. An outline of the steps: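 Endpoint derived by fitting increases or decreases versus DMSO controls. CD40 is detected by fluorescence ELISA in a human vascular co-culture of endothelium and PBMC at 24 h.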

Read-out in experiment [18]: CD69, CD69 (gene 969)
Description: BSK_SAg_CD69: BioMAP Diversity Plus: SAg Assay for CD69 Biomarker Activity (AID 2283089).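 For AC50: cell surface CD69 protein quantified by ELISA with fluorescence detection.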 Particulars: primary human HUVEC with PBMC; actives raise or lower the signal. An outline of the steps: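 Endothelial/PBMC co-culture; chemical added; 24 h incubation; CD69 ELISA with fluorescence detection; bidirectional fit vs DMSO.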

Read-out in experiment [19]: E-selectin (Homo sapiens) (UniProt P16581)
The experiment in a line: BSK_SAg_Eselectin: BioMAP Diversity Plus: SAg Assay for Eselectin Biomarker Activity (AID 2283091). The conditions noted are these: primary human HUVEC with PBMC; actives raise or lower the signal. The gist of the method: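 Endpoint values derive from bidirectional fitting relative to DMSO, using ELISA-measured E-selectin in a human vascular co-culture (umbilical vein endothelium plus PBMC) sampled 24 h after dosing.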

Read-out in experiment [20]: Monocyte Chemoattractant Protein-1 (MCP1), CCL2 (gene 6347)
Description: BSK_SAg_MCP1: BioMAP Diversity Plus: SAg Assay for Monocyte Chemoattractant Protein-1 (MCP1) Biomarker Activity (AID 2283090). The conditions noted are these: primary human HUVEC with PBMC; actives raise or lower the signal. The gist of the method: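 MCP-1 levels in the endothelial–PBMC SAg co-culture were quantified by ELISA at 24 h post-dosing; both increases and decreases versus DMSO scored. Cytotoxicity monitored by SRB total protein in parallel cultures.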

Chain of E-selectin (Homo sapiens) (P16581 whole entry, looked up): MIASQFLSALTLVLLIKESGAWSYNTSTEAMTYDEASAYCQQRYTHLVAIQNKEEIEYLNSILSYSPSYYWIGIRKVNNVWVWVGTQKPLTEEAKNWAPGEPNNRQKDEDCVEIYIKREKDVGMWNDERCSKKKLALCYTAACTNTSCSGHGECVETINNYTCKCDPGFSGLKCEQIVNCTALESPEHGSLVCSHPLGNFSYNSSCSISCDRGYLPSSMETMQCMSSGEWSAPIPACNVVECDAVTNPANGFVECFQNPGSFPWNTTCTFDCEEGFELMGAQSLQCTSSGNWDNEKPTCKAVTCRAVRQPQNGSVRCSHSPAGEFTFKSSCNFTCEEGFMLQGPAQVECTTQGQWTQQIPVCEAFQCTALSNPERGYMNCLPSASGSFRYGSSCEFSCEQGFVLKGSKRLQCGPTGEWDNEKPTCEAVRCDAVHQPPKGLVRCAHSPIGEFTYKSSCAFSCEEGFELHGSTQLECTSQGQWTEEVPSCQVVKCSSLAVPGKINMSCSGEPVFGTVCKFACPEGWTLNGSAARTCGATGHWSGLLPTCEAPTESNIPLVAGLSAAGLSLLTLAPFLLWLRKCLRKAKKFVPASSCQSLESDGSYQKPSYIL
Chain of Tumor necrosis factor (Homo sapiens) (P01375 whole entry, looked up): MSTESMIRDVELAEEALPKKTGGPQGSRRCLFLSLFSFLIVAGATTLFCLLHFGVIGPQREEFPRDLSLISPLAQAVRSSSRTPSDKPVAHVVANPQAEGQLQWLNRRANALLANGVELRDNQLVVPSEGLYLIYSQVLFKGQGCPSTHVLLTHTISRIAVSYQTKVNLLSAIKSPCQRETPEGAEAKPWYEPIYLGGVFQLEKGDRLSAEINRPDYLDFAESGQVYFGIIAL

`CC(CO)OC(C)CO` (centres undefined) (tested in a mixture with another compound): the result in experiment [1], in [2], in experiment [3], in [4], in [5] and in experiment [6] was inactive. The outcome in experiment [7], in experiment [8], in experiment [9], in experiment [10], in experiment [11] and in experiment [12] was inactive. The result in experiment [13], in experiment [14], in experiment [15], in experiment [16], in experiment [17] and in experiment [18] was inactive. Moreover, in [19], the result was inactive.

For `CCCCCCOCCO`, the outcome in experiment [1], in experiment [2], in experiment [3], in [4], in [5] and in [6] was inactive. The result in experiment [7], in experiment [8], in experiment [9], in [11], in [13] and in experiment [15] was inactive. Further, the outcome in experiment [16], in experiment [17], in experiment [18], in [20] and in [19] was inactive.

On to `CC(=O)Oc1ccccc1C(=O)O`, for which the result in experiment [1], in experiment [2], in [3], in [4], in experiment [5] and in [6] was inactive. Besides, the result in experiment [7], in experiment [8], in experiment [9], in experiment [13], in experiment [14] and in experiment [15] was inactive. Moreover, the outcome in [16], in experiment [17], in experiment [18] and in experiment [19] was inactive. Also, the AC50 in experiment [11] is 3.25 µM (active).

As for `Nc1nc(N)c2nc(CNc3ccc(C(=O)N[C@@H](CCC(=O)O)C(=O)O)cc3)cnc2n1`, the result in experiment [1], in experiment [2], in experiment [3], in experiment [5], in [6] and in experiment [7] was inactive. Further, the outcome in experiment [8], in [9], in experiment [10], in experiment [11], in [12] and in experiment [13] was inactive. In addition, the outcome in experiment [14], in [15], in experiment [16], in experiment [17], in experiment [18] and in experiment [20] was inactive. For the same molecule, the outcome in experiment [19] was inactive.

With `C=CCOC(=O)c1ccccc1C(=O)OCC=C`, the result in experiment [1], in experiment [2], in [3], in experiment [5], in experiment [6] and in [7] was inactive. For the same molecule, the result in experiment [8], in experiment [9], in experiment [10], in [11], in experiment [12] and in experiment [13] was inactive. The result in experiment [14], in experiment [15], in experiment [16], in [17], in experiment [18] and in experiment [19] was inactive.

In the case of `CN[C@H]1CC[C@@H](c2ccc(Cl)c(Cl)c2)c2ccc(S(N)(=O)=O)cc21`, the half-maximal activity concentration (AC50) in experiment [1] was 19.9 µM (active); in experiment [2], 14.9 µM (active); in experiment [3], 20.9 µM (active); in [4] it was 18.6 µM (active); in experiment [5] it was 20 µM (active); in experiment [6] it was 30.5 µM (active). The AC50 in [7] was 20 µM (active); in experiment [8], 26.6 µM (active); in [9], 24.1 µM (active); in [12] it was 30.1 µM (active); in [13], 32.2 µM (active); in experiment [15], 20 µM (active). Also, the AC50 is 27.7 µM (active) in [16], 29.3 µM (active) in [17], 26.1 µM (active) in experiment [18] and 20 µM (active) in experiment [19]. In addition, the outcome in experiment [11] was inactive.

On to `CCCCCCCCCCCC(=O)OC`, for which the outcome in experiment [1], in experiment [2], in experiment [3], in [4], in [5] and in [6] was inactive. For the same molecule, the outcome in experiment [7], in experiment [8], in [9], in experiment [11], in [13] and in experiment [14] was inactive. For the same molecule, the result in [15], in experiment [16], in experiment [17], in experiment [18] and in experiment [19] was inactive.
